PubChem BioAssay AID602365 (National Center for Advancing Translational Sciences (NCATS), 2012)
Results filed as inconclusive are left out. Active and inactive are the calls of the source. Calls follow the shape of the dose curve; as a rule, active = well fitted inhibition curve with a large enough effect; inconclusive = small, poorly fitted or top-dose-only effect; inactive = flat fitted curve, though single readings scatter.

target: Luciferin 4-monooxygenase (Photinus pyralis) (UniProt P08659); experiment: FLuc inhibitory activity for the follow-up compounds in a biochemical assay with 1mM D-luciferin; settings: purified FLuc, luminescence; series mostly up to 57.5 µM; activity change, negative = inhibition: at the top concentration
Source text: NCGC Assay Overview: Firefly (Photinus pyralis) luciferase is one of the most commonly used transcriptional reporters. It is considered one of the more dynamically responsive reporters - that is, responsive to changes in reporter transcription - as it requires no post-translational modifications and is enzymatically active directly after protein synthesis (Wood, 1998). With no endogenous expression in mammalian cells and without the requirement of external excitation, it offers very little background signal, thus generally providing excellent signal to background for most assays. Previous profiling work to determine the prevalence of compounds that affect FLuc enzymatic activity (PubChem AID 411) identified that ~3% of the MLSMR library (then at ~72K) inhibited FLuc. […] Of the compounds identified in this profile that inhibited FLuc, 151 compounds were selected for further analysis, in an effort to better understand their mode of inhibiting FLuc. The assay described here was to determine the activity of the compounds in a FLuc assay that contained a KM concentration of ATP and a high concentration (1mM) of D-luciferin.
NCGC Assay Protocol Summary: Reagents: 50mM Tris acetate, pH 7.5; 10mM Mg acetate; 1mM D-luciferin (Sigma #L9504); 10uM ATP; 0.01% Tween-20; 0.05% BSA; 10nM P. pyralis luciferase (Sigma #L9506) Control compounds used were two known firefly luciferase inhibitors (3-(5-(3-chlorophenyl)-1,2,4-oxadiazol-3-yl)benzoic acid and 5-(2-fluorophenyl)-3-phenyl-1,2,4-oxadiazole), and DMSO. Three microliters containing firefly luciferase substrates in buffer (final concentrations: 50mM Tris acetate, pH 7.5, 10mM Mg acetate, 0.01% Tween-20, 0.05% BSA, 1mM D-luciferin, 10uM ATP) are dispensed into each well of a Greiner white, solid-bottom 1536-well format plate using a flying reagent dispenser (FRD). These assay plates were then treated with 23nL of compound or DMSO using a Kalypsys pin tool, which allows for delivery of a 12-point intraplate titration of each compound to the assay plate (quantitative HTS), with a final compound concentrations ranging from approximately ~60uM to 0.3nM. One microliter of firefly luciferase in […] Tris-acetate buffer was then delivered by FRD to each well for a final enzyme concentration of 10nM. Luciferase activity was then measured using a ViewLux CCD imager (PerkinElmer), with an average exposure time of 2-30 seconds (2X binning, medium/high gain).

Luciferin 4-monooxygenase (Photinus pyralis), sequence (P08659 whole entry, looked up): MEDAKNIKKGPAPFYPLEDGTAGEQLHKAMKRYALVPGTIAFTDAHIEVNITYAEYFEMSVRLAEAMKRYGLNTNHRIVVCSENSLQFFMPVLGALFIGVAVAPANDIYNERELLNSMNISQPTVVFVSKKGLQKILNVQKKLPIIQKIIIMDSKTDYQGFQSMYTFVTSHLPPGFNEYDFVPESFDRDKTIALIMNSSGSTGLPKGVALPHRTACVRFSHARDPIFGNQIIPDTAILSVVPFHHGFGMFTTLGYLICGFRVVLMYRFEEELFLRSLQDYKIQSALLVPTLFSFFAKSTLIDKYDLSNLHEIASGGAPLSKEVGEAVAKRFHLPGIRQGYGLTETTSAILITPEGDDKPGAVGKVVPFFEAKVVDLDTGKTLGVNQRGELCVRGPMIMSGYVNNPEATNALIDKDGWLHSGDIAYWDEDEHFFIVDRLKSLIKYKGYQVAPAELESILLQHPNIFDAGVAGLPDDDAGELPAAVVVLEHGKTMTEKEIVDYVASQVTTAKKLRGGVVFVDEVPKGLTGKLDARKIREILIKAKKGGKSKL

Activity change, negative = inhibition, inactive:
Cc1ccc(C(=O)Nc2ccc(C(=O)O)cc2)cc1S(=O)(=O)NCc1ccccc1 -15.4%
O=C(Nc1ccccc1C(=O)O)c1ccccc1 -19.5%
COc1c(C)cccc1C(=O)Nc1ccc(-c2nc3ccccc3s2)c(Cl)c1 -4.07%
Cc1cccc(C(=O)Nc2ccc(-c3nc4ccccc4s3)cc2Cl)c1 -10.9%
Cc1ccc(S(=O)(=O)N2CCOCC2)cc1C(=O)Nc1ccccc1C(=O)O -7.96%
COc1cc(OC)cc(C(=O)Nc2ccccc2-c2nc3ccccc3s2)c1 1.62%
O=C(Cc1ccccc1)Nc1ccccc1C(=O)Nc1ccc(C(=O)O)cc1 -0.0902%
CCOC(=O)N1CCN(CC(=O)Nc2nc3ccc(OC)cc3s2)CC1 -4.7%
O=C(O)c1cccc(NC(=O)c2cccc(S(=O)(=O)Nc3cccc(F)c3)c2)c1 -4.54%
COc1ccc2nc(NC(=O)CCc3nc(-c4ccccc4F)no3)sc2c1 -3.48%
O=C(Nc1ccccc1C(=O)O)c1cc(S(=O)(=O)NCc2ccccc2)ccc1Cl -4.2%
O=C(O)c1ccc(NC(=O)c2cc(S(=O)(=O)N3CCCCC3)c(Cl)cc2Cl)cc1 -3.94%
CN(C)S(=O)(=O)c1ccc(C(=O)Nc2cccc(C(=O)O)c2)cc1 -19.5%
COc1ccc(NS(=O)(=O)c2cccc(C(=O)Nc3ccccc3C(=O)O)c2)cc1 -13.9%

Potency, active:
Nc1ccc2nc(-c3ccccc3)sc2c1 0.919 µM
CC(C)(C)C(=O)Nc1ccc(-c2nc3ccccc3s2)cc1 0.0411 µM
CC(C)CC(=O)Nc1cccc(C(=O)Nc2ccccc2C(=O)O)c1 23.1 µM
Nc1cccc(-c2nc3ccc(N)cc3s2)c1 2.59 µM
Cc1ccc(C(=O)Nc2ccccc2C(=O)O)cc1S(=O)(=O)N1CCCCCC1 5.17 µM
CC(=O)Oc1ccc(C(=O)Nc2ccccc2C(=O)Nc2cccc(C(=O)O)c2)cc1 16.3 µM
Cc1ccc(C(=O)Nc2cccc(C(=O)O)c2)cc1 4.11 µM
Cc1ccc2sc(-c3ccc(NC(=O)c4cc(-n5cnnc5)ccc4Cl)cc3)nc2c1 18.3 µM
CN=c1scc(-c2ccccc2F)n1/N=C/c1ccc[nH]1 0.0819 µM
COc1cccc(-c2nc3ccccc3s2)c1 5.17 µM
Nc1ccc(-c2nc3cc(N)ccc3s2)cc1 18.3 µM
Cc1ccc(C(=O)O/N=C(\N)c2ccccn2)c(Cl)c1 0.0919 µM
Oc1ccc(-c2nc3ccccc3s2)c(O)c1 16.3 µM
CC(C)C(=O)Nc1cccc(C(=O)Nc2ccccc2C(=O)O)c1 18.3 µM
Cc1c(NC(=O)C(C)(C)C)cccc1-c1nc2ccccc2s1 10.3 µM
Cc1ccc(C(=O)Nc2cccc(C(=O)O)c2)cc1S(=O)(=O)N1CCCCC1 4.11 µM
COc1ccc(-c2nc3ccccc3s2)cc1O 0.651 µM
Nc1ccc(-c2nc3ccc(C(=O)O)cc3s2)cc1 1.16 µM
O=C(Nc1cccc(-c2nc3ccccc3s2)c1)c1cc(-n2cnnc2)ccc1Cl 8.19 µM
Cc1ccc(C(=O)Nc2cccc(C(=O)O)c2)cc1S(=O)(=O)N1CCOCC1 16.3 µM
CCCC(=O)Nc1nc2ccc(OCC)cc2s1 29.1 µM
O=C(Nc1ccccc1C(=O)O)c1ccc(NC(=O)C2CCCO2)cc1 (stereo not given) 20.6 µM
COc1ccc2nc(NC(=O)c3ccco3)sc2c1 3.26 µM
COc1ccc2nc(NC(=O)Cc3cccs3)sc2c1 13 µM
NC(=O)Cc1ccc2sc(-c3ccccc3)nc2c1 13 µM
COc1ccc(-c2cccc(C(=O)Nc3cccc(C(=O)O)c3)c2)cc1 18.3 µM
